# Measured values from the supplement of paper PMC9897528.
# System: Scedosporium aurantiacum CBS 136046
# Experiment: growth inhibition relative to DMSO control (OD600); higher = more antifungal activity, active = 80 or more
# Details: 5 µM; 72 h; 37 °C
# 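Note: conidia screened in RPMI 1640 medium under 5% CO2, growth read by spectrophotometer, medium with 0.5% DMSO serving as the untreated reference.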
row,Compound,growth inhibition
1,CCCCc1ccc(C(=O)O)nc1,15.8% (inactive)
2,CC(C)Oc1cccc(NC(=O)c2ccccc2C(F)(F)F)c1,6.87% (inactive)
3,C[C@H]1CC[C@]2(NC1)O[C@H]1C[C@H]3[C@@H]4CC[C@H]5C[C@@H](O)CC[C@]5(C)[C@H]4CC[C@]3(C)[C@H]1[C@@H]2C,8.88% (inactive)
4,CCN1CCN(Cc2nc3ccc([N+](=O)[O-])cc3c(=O)n2-c2ccccc2F)CC1,2.42% (inactive)
5,C[N+]1(C)CCCC(OC(=O)C(O)(c2ccccc2)c2ccccc2)C1 (stereo not drawn),34.9% (inactive)
6,Nc1c(C(=O)NCc2ccco2)c2nc3ccccc3nc2n1CCN1CCCCC1,36.7% (inactive)
7,O=C(NC12CC3CC(CC(C3)C1)C2)c1cc2ccccc2[nH]1,1.85% (inactive)
8,COc1cc(C(C)(C)CCCC(C)C)cc(OC)c1OC,13.3% (inactive)
9,NC1(C(=O)O)CCP(=O)(O)CC1 (stereo not drawn),11.9% (inactive)
10,COc1ccccc1CN[C@H]1C2CCN(CC2)[C@H]1C(c1ccccc1)c1ccccc1,25.9% (inactive)
11,COC(=O)Nc1nc2ccccc2[nH]1,1.58% (inactive)
12,CN1C(=O)C(c2ccccc2)C(=O)N(c2ccccc2)c2cc(C(F)(F)F)ccc21 (stereo not drawn),2.84% (inactive)
13,C[C@@]1(O)[C@H](O)[C@@H](CO)O[C@H]1n1ccc2c(N)ncnc21,3.66% (inactive)
